# M1 PAM parental = counter-screen for M1 PAMs: effect in parental CHO-K1 cells; ATP EC20, Fluo-8 calcium fluorescence; 0% at ATP EC20, 100% at ATP max; activation, % at 3 µM; 0.02% of 360,000 active;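 active = activation above the run cutoff, the mean activation of all test compounds plus 3 SD, cut at about 40% in these data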;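 note: peak over basal fluorescence ratio in a 140 s read after ATP addition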
# M1 ag = human M1 muscarinic receptor agonism; AID 588814; activation, % at 3 µM; 0.33% of 360,000 active; CHO-K1 hM1, Fluo-8 calcium fluorescence, agonist mode; 0% DMSO, 100% acetylcholine EC100;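 active = activation above the run's mean compound activation plus 3 SD, cut at about 16% in these data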;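 note: peak over basal fluorescence ratio within a 140 s kinetic read after compound addition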
# Target sequence (P11229 whole entry, looked up): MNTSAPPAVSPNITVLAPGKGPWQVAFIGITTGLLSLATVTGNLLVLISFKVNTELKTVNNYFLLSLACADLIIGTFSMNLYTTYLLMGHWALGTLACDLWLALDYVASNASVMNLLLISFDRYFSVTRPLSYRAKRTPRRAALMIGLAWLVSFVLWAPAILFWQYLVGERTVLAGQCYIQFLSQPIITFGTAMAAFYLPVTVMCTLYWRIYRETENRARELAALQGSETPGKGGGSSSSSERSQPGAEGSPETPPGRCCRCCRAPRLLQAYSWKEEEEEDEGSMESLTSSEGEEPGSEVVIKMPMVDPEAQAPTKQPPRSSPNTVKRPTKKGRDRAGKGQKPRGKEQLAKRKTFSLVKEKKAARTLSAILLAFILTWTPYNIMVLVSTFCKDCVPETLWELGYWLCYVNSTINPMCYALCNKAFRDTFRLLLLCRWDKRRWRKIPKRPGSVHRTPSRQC
# M1 PAM = potentiates human M1 receptor response to acetylcholine. 0.088% of 360,000 active. activation, % at 3 µM. CHO-K1 hM1, Fluo-8 calcium fluorescence, ACh EC20; 0% = ACh EC20, 100% = maximal ACh. P11229; in the data active = activation above about 19%, passing the limit was not always enough
# CHO-K1 Ca antag = counter-screen for M1 antagonists: effect in parental CHO-K1 cells; inhibition, % at 3 µM; ATP-induced calcium, Fluo-8 fluorescence; 0.6% of 360,000 active;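 active = inhibition above a per-plate cutoff, the plate's mean sample inhibition plus 3 SD, cut at about 24% in these data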;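 note: 0% = DMSO plus EC80 ATP and 100% = DMSO alone without ATP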
# M1 ag parental = counter-screen for M1 agonists: effect in parental CHO-K1 cells; Fluo-8 calcium fluorescence; scaled to maximal ATP response, vehicle zero; activation, % at 3 µM; 0.48% of 360,000 active; in the data active = activation above about 15%;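 note: untransfected CHO-K1 host cells lacking M1 receptor as counterscreen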
# CHRM1 antagonist = human CHRM1 antagonism | P11229 | CHO-K1 hM1, Fluo-8 calcium fluorescence, ACh EC80 antagonist | inhibition, % at 3 µM | 1.3% of 360,000 active | AID 588852;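 active = percent inhibition above its own plate's cutoff, namely the mean of that plate's compound wells plus 3 SD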;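 note: peak over basal fluorescence ratio during 140 s after agonist addition; 0% = ACh EC80 plus DMSO and 100% = DMSO alone without agonist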
# * marks the source's active call; other numbers are inactive results; / = no result given. The list is not random: actives were taken first. Their share in the collection is about 2.3%.
SMILES,M1 PAM parental,M1 ag,M1 PAM,CHO-K1 Ca antag,M1 ag parental,CHRM1 antagonist
Cc1c(CN2CCC(CO)(Cc3cccc(C(F)(F)F)c3)CC2)c2ccccc2n1C,16.2,-8.3,-26.1,-4.4,3.3,25.6*
C[C@@H](NC(=O)Cn1cnc2c(OCc3ccccc3)ncnc21)c1cccc2ccccc12,9.6,33.3*,19.8,-11.3,2.3,-13.3
Oc1ccc(C[C@H]2CN([C@@H](Cc3ccc(O)cc3)CN3CCC[C@@H]3CN3C(=S)NC[C@@H]3Cc3ccccc3)C(=S)N2CCc2ccccc2)cc1,0.0,-1.3,4.0,34.1*,0.3,11.1
C[C@@]12C(=O)Nc3ccccc3C(=O)N1[C@H]1c3cc(Cl)ccc3OC[C@@H]1[C@@H]2c1ccccc1,-4.2,-5.5,-28.2,-11.8,0.0,33.3*
COc1ccc(NC(=O)c2ccccc2Oc2ccccc2)c(OC)c1,35.5,4.5,-1.3,-19.3,0.2,-13.7
OC[C@@H]1CN(Cc2ccc(-c3ccccc3)cc2)C[C@H](n2cnc3c(NCc4ccncc4)ncnc32)O1,-3.6,6.4,-9.3,7.8,16.7*,25.1
CCN1CCc2nc3ccccc3c(C(=O)Nc3ccc(NC(C)=O)cc3)c2C1,22.0,-0.9,17.4,-9.3,2.7,-15.2
CCC(C)NC(=O)c1c(N)n(/N=C/c2ccccn2)c2nc3ccccc3nc12 (stereo unspecified),-5.6,-5.2,1.8,16.7,-0.2,9.1
Cc1cc(S(=O)(=O)Nc2ccc(C(=O)NCC(c3ccccc3)N(C)C)cc2)ccc1F (stereo unspecified),-2.7,-4.7,-7.6,5.9,1.9,13.0
CCc1ccc(CNC(=O)C2CCN(S(=O)(=O)N3CCCCC3)CC2)cc1,5.0,0.4,-5.7,-3.8,6.2,-2.9
Nc1c(Cl)cc(N=Nc2ccccc2)cc1Cl,8.6,3.3,7.4,-7.2,0.1,-11.1
COC(=O)CCC(=O)N1CCOCCOCCN(C(=O)CCC(=O)OC)CCOCCOCC1,17.5,-4.1,6.3,-7.9,0.2,-7.1
COc1cc(/C=N/NS(=O)(=O)c2ccc(Br)cc2)ccc1O,7.1,1.3,4.0,-5.2,1.2,-8.4
C[C@H](CO)N1C[C@H](C)[C@@H](CN(C)Cc2ccc3cccnc3c2)OCc2cnnn2CCCC1=O,11.4,0.4,8.4,-17.0,1.2,-19.4
O=C1CC(N(O)c2ccccc2)C(=O)N1c1cc(Cl)cc(Cl)c1 (stereo unspecified),16.4,26.8*,5.1,-4.0,1.1,-8.1
CCOC(=O)c1c(C(C)(C)C)oc2ccc(OCC#N)cc12,19.2,-4.0,-17.2,-11.9,0.3,27.8*
CCc1nc2ccc(C(=O)NCCCN3CCCC3=O)cn2c1N(CC)C(C)=O,-5.8,-4.3,5.9,19.9,-0.2,-11.4
COc1cccc(C(=O)N2CCC[C@@H]2C(=O)N2CCC[C@H]2C(=O)NCc2ccncc2)c1,-9.1,/,/,-9.7,-0.2,/
COCCN(Cc1ccccc1)C(=O)c1cc(-c2ccc(OC)c(OC)c2)nc2ccccc12,-20.5,1.4,2.6,14.6,6.3,16.3
CC(C)(C)OC(=O)NCCCC[C@@H](C(=O)NCCCCCCCCCCC(=O)N1CCN(C(=O)OC(C)(C)C)CC1)n1cc(CCO)nn1,11.2,-5.6,-9.8,-1.6,1.3,-4.2
CC(C)NC(=O)CN1CCN(Cc2nc(C(c3ccccc3)c3ccccc3)no2)CC1,16.6,-5.3,-28.4,-10.5,3.3,51.7*
COc1ccccc1CN(C)C(=O)c1cc(-c2cc(OC)c(OC)c(OC)c2)nc2ccccc12,0.9,-5.7,-3.0,-2.1,4.9,19.0
C(=N\Nc1nc(-c2ccccc2)cs1)/c1ccncc1,22.4,-11.7,9.4,-8.8,0.8,-5.5
COc1ccc(-n2c(C)cc(C(=O)COC(=O)c3ccc(O)cc3O)c2C)cc1,-6.4,-1.4,-9.6,-3.5,6.3,30.3
CCCN1CCC(C(=O)NC(c2ccc(Cl)cc2)c2ccsc2)CC1 (stereo unspecified),17.9,-6.0,10.3,-11.3,2.0,-17.4
SMILES,M1 PAM parental,M1 ag,M1 PAM,CHO-K1 Ca antag,M1 ag parental,CHRM1 antagonist
OC[C@H]1O[C@@H](c2nc3ccc(-c4nc(-c5ccc(Br)cc5)no4)cc3[nH]2)C[C@@H]1O,11.7,16.0*,23.0,-13.5,1.4,-14.5
CN(C)CCNC(=O)c1ccc2nc([C@@H]3O[C@H](CO)[C@H](O)[C@H](O)[C@H]3O)[nH]c2c1,12.8,-2.6,-6.0,-1.2,2.9,3.9
N=c1c2c(n(Cc3ccc(Br)cc3)c3c1CCC3)CCCC2,-11.9,-10.0,-25.1,14.1,-0.1,25.6*
CC1(C)[C@H]2CC=C(CN3CCC(N4CCC(C(=O)N5CCCC5)CC4)CC3)[C@@H]1C2,-20.3,-8.2,-25.6,5.6,0.6,61.9*
COCCCNc1c2c3c(cccc3[nH]c1=O)C(=O)c1ccccc1-2,-16.4,263.6*,-31.1,56.5*,285.2*,70.6*
O=C(CCN1CCN(c2ccc([N+](=O)[O-])cc2)CC1)c1ccc(Cl)cc1,-8.8,-4.4,-18.7,16.8,9.9,37.8*
Cc1ccc(NS(=O)(=O)c2ccc(C(=O)NCc3ccccn3)cc2)cc1,0.5,28.2*,-1.6,-4.3,19.0*,8.4
CC(C)[C@H](NC(=O)[C@@H]1Cc2c([nH]c3ccccc23)C2c3ccccc3C(=O)N21)C(=O)N1CCC[C@H]1C(=O)O (stereo partly specified),2.3,-0.5,7.7,-5.4,0.1,-10.3
COc1cccc(CNC(=O)c2cc3c(c(-c4cccc(-c5cccc(C#N)c5)c4)n2)[C@H](CCO)N(S(=O)C(C)(C)C)C3)c1 (stereo partly specified),9.6,-1.1,-8.9,11.4,3.9,19.3
COC(=O)c1cc2sccc2n1Cc1nc(-c2ccc(OC)cc2)oc1C,5.6,-12.0,-19.6,-10.9,0.0,9.3
COC(=O)c1ccc2nc(-c3ccco3)c(Cc3ccccc3)n2c1,8.5,-1.6,-4.4,-3.6,0.6,3.9
CN(C)c1ccc(/C=C(/C(=O)c2ccc(Cl)cc2Cl)n2cncn2)cc1,12.3,14.6,-1.5,8.1,17.9*,7.8
CC1(C)Cc2c(sc3nc(-c4cccs4)n(N)c(=O)c23)CO1,-12.5,2.0,-22.2,-3.9,15.7*,24.6
COc1ccccc1C(=O)O/N=C1/CCCc2c1ccc(OC)c2[N+](=O)[O-],15.0,-1.2,-4.7,-5.0,2.6,5.0
Cc1ccccc1CNC(=O)c1[nH]c(C(F)(F)F)nc1-c1ccccc1,-11.0,2.6,-9.7,3.3,1.6,-6.5
O=c1[nH]nc(Br)c(=O)n1C(c1ccccc1)c1ccccc1,27.9,18.7*,-13.2,-13.9,26.2*,7.8

# Bioassay records from PubChem BioAssay.
